Screening results (PubChem)
Only some compounds are listed: those with a hit (about 3.4% of all), similar ones and a draw of the others.
proKLK7 act: proKLK7 (human) activation, primary screen; hit rate 0.9% among 370,000; activation, % at 7 µM; P49862; AID 652039; purified proKLK7, EDANS-DABCYL substrate fluorescence; 100% is mature enzyme control, 0% vehicle;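 active = activation above the mean of all tested compounds plus 3 SD, computed per campaign excluding outliers beyond control limits, cut at about 13% in these data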
sPLA2-III inh: Inhibits HGIII-sPLA2 liposome hydrolysis, primary screen; QFRET BODIPY PC-A2 liposome hydrolysis, fluorescence; inhibition, % at 12.2 µM; hit rate 0.56% among 370,000;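 active = inhibition above mean plus 3 SD of compounds lying within the high and low control bounds, cut at about 19% in these data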
PLCb3 inh: PLC-beta3 (human) inhibition, primary screen; Q01970; Purified PLC-beta3, fluorogenic substrate, fluorescence; inhibition, % at 12.2 µM; hit rate 0.18% among 370,000; in the data active = inhibition above about 11%
ADAM10 inh: inhibits human ADAM10; O14672; recombinant ADAM10, EDANS/DABCYL FRET peptide cleavage, 3 h; inhibition, % at 7 µM; hit rate 0.62% among 370,000;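 active = inhibition above a per-campaign cutoff equal to the mean of compounds falling between control-based bounds plus 3 SD, cut at about 20% in these data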
ADAM17 inh: inhibits human ADAM17; P78536; recombinant ADAM17, EDANS/DABCYL FRET peptide cleavage; inhibition, % at 6.95 µM; hit rate 0.83% among 370,000; AID 720648;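 active = inhibition above the mean of compounds lying between control limits plus 3 SD, set per campaign, cut at about 8.5% in these data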
Target sequence (P78536 215-824 limits assumed): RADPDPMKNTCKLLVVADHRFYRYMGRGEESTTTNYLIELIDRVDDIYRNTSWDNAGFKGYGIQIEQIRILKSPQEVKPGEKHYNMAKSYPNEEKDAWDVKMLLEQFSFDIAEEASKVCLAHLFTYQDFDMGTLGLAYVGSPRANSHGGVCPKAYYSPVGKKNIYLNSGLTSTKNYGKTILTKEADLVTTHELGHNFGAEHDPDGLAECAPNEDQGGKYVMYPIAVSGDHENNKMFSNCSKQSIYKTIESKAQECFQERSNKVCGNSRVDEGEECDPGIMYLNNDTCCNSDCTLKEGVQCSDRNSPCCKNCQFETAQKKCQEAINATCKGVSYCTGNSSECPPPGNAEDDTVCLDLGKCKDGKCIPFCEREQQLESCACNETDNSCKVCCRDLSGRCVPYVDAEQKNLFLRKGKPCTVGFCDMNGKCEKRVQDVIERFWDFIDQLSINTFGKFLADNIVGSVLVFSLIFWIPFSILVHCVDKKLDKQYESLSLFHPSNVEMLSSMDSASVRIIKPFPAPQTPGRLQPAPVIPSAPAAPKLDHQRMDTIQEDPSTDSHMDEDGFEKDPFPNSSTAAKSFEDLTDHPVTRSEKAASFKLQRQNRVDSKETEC
PLCg1 inh: blocks human PLC-gamma1 enzyme activity. P19174. purified PLC-gamma1, fluorogenic substrate, fluorescence. inhibition, % at 12.2 µM. hit rate 0.84% among 370,000. AID 720700; in the data active = inhibition above about 9.5%
ADAM10 counter: ADAM10 inhibition, counter-screen for ADAM17 exosite hits; recombinant ADAM10, EDANS/DABCYL FRET peptide cleavage, 3 h; hit rate 47% among 2,900; inhibition, % at 6.95 µM; shares compounds with ADAM17 inh;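 active = mean inhibition over the triplicate runs exceeds the activity threshold set in the earlier primary screen, cut at about 20% in these data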
ADAM17 confirm: confirmation of inhibitors of human ADAM17; shares compounds with ADAM17 inh; recombinant ADAM17, EDANS/DABCYL QFRET peptide cleavage; inhibition, % at 6.95 µM; hit rate 65% among 2,900;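 active = mean inhibition across replicates above the hit cutoff set in the primary screen, cut at about 8.5% in these data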
Of the large screens only hits and unclear results are named; the others gave an inactive call (follow-up assays come after a bar, where shown).

COc1cccc(NC(=O)CCNC(=O)C2CCN(S(=O)(=O)c3ccc(F)cc3)CC2)c1	none
COC(=O)NNC(=O)c1ccc(Cl)cc1Cl	none
OC(COC(c1ccc(Cl)cc1)c1ccc(Cl)cc1)CN1CCN(c2ccccn2)CC1 (stereo unspecified)	ADAM17 inh 9.1 | ADAM10 counter 22 | ADAM17 confirm 13
COc1cccc(CN(C)C(=O)c2cc(COc3ccc(-n4cncn4)cc3)on2)c1	ADAM17 inh 8.7 | ADAM10 counter inactive | ADAM17 confirm inactive
COc1ccc(OC)c(NC(=O)c2cc(OC(C)=O)cc(C(=O)Nc3cc(OC)ccc3OC)c2)c1	none
C[C@@H]1CN([C@@H](C)CO)C(=O)CCCn2nncc2CO[C@@H]1CN(C)S(=O)(=O)c1ccc(C#N)cc1	ADAM17 inh 9.5 | ADAM10 counter inactive | ADAM17 confirm 9.5
N#CC(C#N)=c1ccc2c(c1)N1C3=C(CCCC3)CC3CCCCC31N=2 (stereo unspecified)	none
COc1cccc(C(=O)N[C@@H](Cc2cccnc2)C(=O)N2CCC[C@H]2C(=O)NC2CCCC2)c1	none
Cc1c(O)c(CN(C)C)cc2c1oc(=O)c1ccccc12	none
Clc1ccc(OCc2nc(-c3ccccn3)n[nH]2)cc1	ADAM17 inh 9.4 | ADAM10 counter inactive | ADAM17 confirm inactive
Nc1n[nH]c(=S)n1/N=C1/C(=O)Nc2ccccc21	none
CN1CCS/C1=C/C=C1\SC(=S)N(CC(=O)O)C1=O	ADAM17 inh 8.9 | ADAM10 counter 27 | ADAM17 confirm 13
CCN(C(=O)C1=COCCO1)c1nc2c(C)cccc2s1	ADAM17 inh 9.3 | ADAM10 counter inactive | ADAM17 confirm inactive
COc1cc(C)c2c(c1C=O)Oc1c(c(C)c(O)c3c1C(O)OC3=O)OC2=O (stereo unspecified)	ADAM17 inh 39 | ADAM10 counter inactive | ADAM17 confirm inactive
O=C(O)CN(c1cccc(C(F)(F)F)c1)S(=O)(=O)c1ccccc1	none
CC(C)C1=CC2C3C(C(C(C)C)=CC(=O)[C@@]3(C)O)C1C(=O)C2(C)O (stereo partly specified)	none
Cc1ccc(OC(=O)c2ccc(S(=O)(=O)N(C)C)cc2)c(-n2nc3ccccc3n2)c1	ADAM17 inh 9.1 | ADAM10 counter 32 | ADAM17 confirm 17
Cn1c2c(c(O)c(-c3ccccc3)c1=O)C(=O)CC(C)(C)C2	none
CN(CC(=O)Nc1cccc(F)c1)C(=O)c1cn(-c2ccccc2)nc1-c1ccc(Cl)cc1	ADAM17 inh 9.4 | ADAM10 counter 28 | ADAM17 confirm 17
COc1cc(OC)cc(N(C(=O)C2COc3ccccc3O2)C(C(=O)NC2CCCCC2)c2ccc(O)cc2)c1 (stereo unspecified)	ADAM17 inh 11 | ADAM10 counter inactive | ADAM17 confirm 10
CC(=O)Nc1ccc(S(=O)(=O)NCC(=O)OCC(=O)NCc2ccc3c(c2)OCO3)cc1	ADAM17 inh 9.6 | ADAM10 counter inactive | ADAM17 confirm inactive
COC(=O)[C@]12C[C@H](CC(=O)NCc3cccc4ccccc34)C(=O)N(Cc3ccc4c(c3)OCO4)C1=C[C@H](C(C)(C)C)O[C@@H]2C	none
COc1ccc(C(=O)CC(=O)Nc2ccc([N+](=O)[O-])cc2)cc1	ADAM17 inh 9.5 | ADAM10 counter 25 | ADAM17 confirm 12
CCc1ccc(OCC2c3cc(OC)c(OC)cc3CCN2C(=S)NCCOC)cc1 (stereo unspecified)	ADAM17 inh 10 | ADAM10 counter 39 | ADAM17 confirm 21
Cc1ccc(NCCN(C)C)c2c(=O)c3cc(O)ccc3sc12	none
COc1ccc(C(=O)c2[nH]c(N)c(C(N)=O)c2-c2ccc(OC)c(OC)c2)cc1	none
COc1cccc(C(=O)N[C@H](C(=O)N2CCC[C@H]2C(=O)NCCc2ccccc2Cl)c2ccccc2)c1	none
COCCCNC(=O)Cn1nc(-c2ccccc2OC)ccc1=O	ADAM17 inh 10 | ADAM10 counter inactive | ADAM17 confirm inactive
O=C(COC(=O)c1ccc(O)cc1O)Nc1cc(-c2ccccc2)nn1-c1ccccc1	ADAM17 inh 8.8 | ADAM10 counter 24 | ADAM17 confirm 16
CC1(C(=O)NCc2cccc(C(F)(F)F)c2)CCN1Cc1cc2ccccc2o1 (stereo unspecified)	none
C[C@]12c3[nH]c4ccccc4c3CCN1C(=O)C(CC(=O)NCc1cccc(C(F)(F)F)c1)C[C@@H]2C(=O)N1CCOCC1 (stereo partly specified)	none
CCOC(=O)C1CSCCS(=O)(=O)N1Cc1ccc(F)cc1F (stereo unspecified)	none
CN(c1ccccc1)S(=O)(=O)c1cccc(NC(=O)COC(=O)C2CCCCC2)c1	ADAM17 inh 8.8 | ADAM10 counter 32 | ADAM17 confirm 14
CC(C)[C@H](NC(=O)OCc1ccccc1)C(=O)OCC(=O)N1C(C)CCCC1C (stereo partly specified)	none
CCC(C)n1c(OC)nc2c1c(=O)n(C)c(=O)n2C (stereo unspecified)	none
COc1ccc(N(C)S(=O)(=O)c2cccc(C(=O)OC(C(=O)Nc3cc(C)cc(C)c3)c3ccccc3)c2)cc1 (stereo unspecified)	ADAM17 inh 8.6 | ADAM10 counter inactive | ADAM17 confirm 13
O=C(CSc1nc2nn(-c3ccccc3)c(=O)c-2c2n1CCCCC2)Nc1ccccc1[N+](=O)[O-]	none
CCCN1CCN(C(=O)Cn2nc(C)n3c(cc4c(OC)cccc43)c2=O)CC1	none
COc1ccc(-c2ccc(CN3C(C(C)C)C(=O)N(Cc4cn(Cc5ccco5)nn4)CCS3(=O)=O)cc2)cc1OC (stereo unspecified)	ADAM17 inh 10 | ADAM10 counter inactive | ADAM17 confirm 14
CCCCN1c2ccccc2N(CCCO)c2cc(C)nnc21	ADAM17 inh 9.8 | ADAM10 counter inactive | ADAM17 confirm inactive
CCCCN1C(=O)C(O)=C(C(C)=O)C1c1ccc(OC)cc1OC (stereo unspecified)	ADAM17 inh 10 | ADAM10 counter inactive | ADAM17 confirm inactive
CCN(CC)C(=O)CN1C(=O)C2(NC(=O)c3ccccc3N2)c2ccccc21 (stereo unspecified)	none
Cc1ccc(S(=O)(=O)N(C)CC(O)Cn2c3ccccc3c3ccccc32)cc1 (stereo unspecified)	ADAM17 inh 11 | ADAM10 counter 21 | ADAM17 confirm 11
N#Cc1c(-c2ccccc2)c(-c2ccccc2)nn(CC(=O)NNC(=O)Nc2ccccc2)c1=O	none
Cc1cc(SCCOc2ccccc2)nc(N)n1	ADAM17 inh 11 | ADAM10 counter inactive | ADAM17 confirm inactive
O=C(CN1C(=O)c2cccc3cccc1c23)N1CCc2ccccc2C1	none
O=C(COC(=O)C1C2CC3OC(=O)C1C3C2)Nc1ccc(Cl)cc1 (stereo unspecified)	none
Cc1nc(SCc2nc3ccc(Cl)cc3[nH]2)c2oc3ccccc3c2n1	ADAM17 inh 9.8 | ADAM10 counter inactive | ADAM17 confirm inactive
